Our source for the growth values is PubChem BioAssay (NCI).

“And” between values parts separate entries of the source, which are not always exact repeats. Identical values can stand only once. About 83,000 compounds went through this panel and 20% of them were active in at least one assay; those are over-represented in the sample as a whole.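 Percent growth is the endpoint: 0 to 100 indicates growth inhibition (40 means 60% inhibition), 0 means no net growth, and negative values indicate cell death.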 The source made the active and inactive calls.

The first assay has as its system SK-OV-3 ovarian. Kind of assay: NCI-60 one-dose screen, 48 h (100 = growth as untreated, 0 = no growth, -100 = all killed). The note with it: 10 µM. The protocol: Growth inhibition of the SK-OV-3 human tumor cell line is measured as a screen for anti-cancer activity. Cells are grown in 96 well plates and exposed to the test compound for 48 hours. Compounds are tested at a single concentration, which is 10^-5 M for most compounds. The reported endpoint is percent growth (GI% or GIPRCNT), where numbers from 0 - 100% represent growth inhibition, and numbers from -100% - 0 represent cell death. For example, a value of 40 represents 60% growth inhibition. A value of 0 means no net growth occurred over the course of the experiment. A value of -40 indicates 40% of cells at the beginning of the experiment died by the end of the experiment. A value of -100 means all cells are dead at the end of the experiment.
NCI-60 Human Tumor Cell Lines Screen was performed using the standard one-dose NCI protocol, which is described in more detail at https://dtp.cancer.gov/discovery_development/nci-60/default.htm.
Compounds with GIPRCNT values below 10 were considered active. Activity score was based on GIPRCNT using the following formula: […]
Score is 0 for GIPRCNT values of 100 or above, 50 for GIPRCNT values of 0, and 100 for GIPRCNT values of -100.
In the case of `CNC(=O)c1cc(Oc2ccc(CC(=O)Nc3cc(C(C)(C)C)nn3C)cc2)ccn1`, the growth is 71.8% (inactive).

Still in this assay, the particulars now being: 10 µM unless noted.
Turning to `CCC(C)C1(C2CCCC2)NC(=O)NC1=O` (stereo not given), the growth was 99.7% (inactive) and 109% (inactive).

Consider `CN(C)CCCNC1=C(Cl)C(=O)c2ccccc2C1=O`, for which the growth was 88.9% (inactive) and 95.9% (inactive).

For the compound `COc1cc2c(c(OC)c1OC)-c1ccc(OC)c(=O)cc1[C@@H](NC(C)=O)CC2`, the growth is 13.8% (inactive) and 25.8% (inactive) and 36.1% (inactive).

In the case of `O=c1c2ccccc2nc2n1Cc1nc3ccccc3c(=O)n1C2`, the growth is 112% (inactive) and 110% (inactive).

Consider `CCOc1ccc(Nc2c3ccccc3nc3ccccc23)cc1`, for which the growth is 96.6% (inactive) and 30.7% (inactive) and 40.5% (inactive).

With `COc1cc2c(Nc3ccc(Cl)c(Cl)c3F)ncnc2cc1OCC1C[C@@H]2CN(C)C[C@@H]2C1` (stereo not given in full), the growth is -87.7% (active) and -13.8% (active).

With `CN(C)c1ccc(/C=C(\C#N)c2ccccc2)cc1`, the growth was 30.9% (inactive) and 32.4% (inactive) and 29.9% (inactive).

As to `CCCCCCCCCCCCOc1ccccc1C=O`, the growth is 95.7% (inactive).

For `CC(=O)c1ccc2c(c1)N(CCCN1CCN(CCO)CC1)c1ccccc1S2`, the growth was 152% (inactive) and 50.5% (inactive).

Regarding `NC(=O)NO`, the growth is 107% (inactive) and 56.4% (inactive).

Regarding `O=C1c2c(O)cc(O)cc2OC(c2ccc(O)c(O)c2)C1O` (stereo not given), the growth is 109% (inactive).

Take `CC(=O)c1ccccc1O`: the growth was 114% (inactive) and 102% (inactive) and 101% (inactive).

For `N=C1N=C(N)CS1`, the growth is 109% (inactive).

For `CC(O)Cn1cnc2c1c(=O)n(C)c(=O)n2C` (stereo not given), the growth is 103% (inactive).

Take `O=[N+]([O-])c1ccc(/C=N\NC(=S)Nc2ccc(F)cc2)cc1`: the growth is 98.5% (inactive) and 91.7% (inactive).

In the case of `Oc1c(CN2CCCCC2)ccc2cccnc12`, the growth is 54.5% (inactive) and 50.8% (inactive).

With `Nc1ccc(N=Nc2ccc(S(=O)(=O)O)cc2)cc1S(=O)(=O)O`, the growth was 105% (inactive) and 106% (inactive).

Take `O=C(O)CSCc1nc2ccccc2[nH]1`: the growth is 113% (inactive).

In the case of `Nc1ccccc1Nc1ccccc1`, the growth was 114% (inactive) and 106% (inactive).

For the compound `CN(C)c1ccc(C(Cc2ccc3ccccc3n2)Cc2ccc3ccccc3n2)cc1`, the growth is 77.5% (inactive) and 99.6% (inactive).

`O=S1(=O)CC(Br)C(Br)C1` (stereo not given): the growth was 105% (inactive) and 110% (inactive).

On to `CC(=O)Nc1cccc2c1CCCC2`, for which the growth is 89% (inactive) and 92.3% (inactive).

For `Oc1nc(NCCc2ccccc2)sc1/C=C1\C=Nc2ncccc21`, the growth is 2.11% (active) and 27% (inactive).

As to `Clc1ccc(NC(Nc2ccc(Cl)cc2)C(Cl)(Cl)Cl)cc1`, the growth was 100% (inactive) and 98% (inactive).

With `COc1ccc(-c2cn[nH]c2-c2cc(OC)c(OC)c(OC)c2)cc1N`, the growth was 23% (inactive) and 36.5% (inactive).

With `Cc1cccc(/C=C\C(=O)c2ccc(Cl)cc2)c1`, the growth is 108% (inactive) and 104% (inactive).

With `O=C(Nc1ccc([N+](=O)[O-])cc1Cl)c1cc(Cl)ccc1O`, the growth is 4.16% (active) and 12.8% (inactive).

Turning to `OC(COc1cccc2ccccc12)CN1CCN(c2ccc(Cl)cc2)CC1` (stereo not given), the growth was 88.8% (inactive) and 100% (inactive).

On to `CC(CN=Cc1ccccc1O)N=Cc1ccccc1O` (stereo not given), for which the growth was 104% (inactive) and 86.4% (inactive).

Turning to `c1ccc2cc(C[n+]3ccn(Cc4ccc5ccccc5n4)c3)ccc2c1`, the growth is -11.7% (active) and 34.2% (inactive).

Regarding `CCOC(=O)Nc1ccc2c(c1)/C(=N\NC(N)=S)c1ccccc1-2`, the growth was 96.5% (inactive) and 93.2% (inactive).

Consider `CC12CCC(CC1)C(C)(C)O2`, for which the growth was 104% (inactive).

As to `O=C(O)C1(C(=O)O)CCC1.[NH2-].[NH2-].[Pt+2]`, the growth is 104% (inactive) and 107% (inactive).

In the case of `CNC(=O)c1cccc(-c2ccc3c(N4CCOC[C@@H]4C)nc(N4CCOC[C@@H]4C)nc3n2)c1`, the growth was -23% (active) and -36.9% (active).

As to `CC(=O)Oc1cc(C(=O)O)cc(OC(C)=O)c1OC(C)=O`, the growth was 94.1% (inactive) and 102% (inactive).

Regarding `Nc1ncnc2c1ncn2C1CC(O)C(CO)O1` (stereo not given), the growth was 105% (inactive) and 110% (inactive).

In the case of `O=C(Nc1cccc(Cl)c1)c1cc2ccccc2cc1O`, the growth is -11.7% (active).

Take `NC(=S)NS(=O)(=O)c1ccc(N)cc1`: the growth was 108% (inactive).

The same assay, now with this note: 30 µM.
As to `CNC(=O)c1cc(Oc2ccc(CC(=O)Nc3cc(C(C)(C)C)nn3C)cc2)ccn1`, the growth is 94.4% (inactive).
